This is part of a sample that, as a whole, favours compounds with a hit. Of some 83,000 tested, about 20% had one in any assay.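 The test compound was applied at a single concentration to cells in 96-well plates for 48 hours, and percent growth was recorded.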 The source made the active and inactive calls. The calls were made as follows: active = growth percent below 10; inactive = the rest.
What was measured:
Test in all cases: NCI-60 one-dose screen, 48 h (100 = growth as untreated, 0 = no growth, -100 = all killed)
Conditions in all cases: 10 µM unless noted
[1] = tested on: NCI-H23 lung
[2] = tested on: NCI-H226 lung
[3] = tested on: NCI-H322M lung
[4] = tested on: HOP-62 NSCLC
[5] = tested on: NCI-H460 lung
[6] = tested on: NCI-H522 lung
[7] = tested on: A549/ATCC NSCLC
[8] = tested on: 786-0 renal
[9] = tested on: COLO 205 colon
[10] = tested on: DU-145 prostate
[11] = tested on: K-562 leukemia
[12] = tested on: MALME-3M melanoma
[13] = tested on: MDA-MB-231 breast
[14] = tested on: SF-268 CNS
[15] = tested on: SF-295 CNS
[16] = tested on: SF-539 CNS
[17] = tested on: UACC-257 melanoma
[18] = tested on: RXF 393 renal
[19] = tested on: M14 melanoma

Measured: growth

CCn1c(SCC(=O)Nc2cccc(C(=O)/C=C/c3ccccc3Cl)c2)nc2ccccc2c1=O
inactive: [1] 69.5% | [2] 81.9% | [3] 90.5% | [4] 93.7% | [5] 95.7% | [6] 85.3% | [7] 78.6% | [8] 95.6% | [9] 114% | [10] 77.8% | [11] 53% | [12] 103% | [13] 87.1% | [14] 88% | [15] 91.4% | [16] 90.4% | [17] 110%

CCNC(=O)N1CCc2cc(OC)c(OCCc3ccc(OC)cc3)cc2C1c1ccc(OC)cc1C (centres undefined)
inactive: [1] 29% | [2] 33.5% | [3] 40.1% | [4] 20.3% | [7] 13.8% | [9] 27.6% | [10] 16.2% | [11] 16.5% | [12] 45.9% | [13] 19.7% | [14] 34% | [15] 10.6% | [17] 50.5% | [19] 20%
active: [5] 1.22% | [6] -8.18% | [8] 9.54% | [18] -12.7% | [16] 6.35%

COc1ccccc1NC1=C(Cl)C(=O)c2nc(C)ccc2C1=O
active: [1] -8.37% | [6] -48.5% | [8] 9.17% | [10] -57.3% | [11] -21.1% | [12] -55.9% | [13] -57.3% | [16] 1.78% | [17] -82.7%
inactive: [2] 29.6% | [3] 71.1% | [4] 74.1% | [5] 70.8% | [7] 101% | [9] 111% | [14] 47.4% | [15] 96.6%

CS(=O)(=O)Nc1cc(-c2ccc3ncc(C#N)c(Nc4cccc(Cl)c4F)c3c2)cnc1Cl
inactive: [2] 10.4% | [10] 11.9% | [11] 21.8%
active: [1] 8.28% | [3] -10.2% | [4] -8.87% | [5] 6.34% | [6] 1.54% | [7] 4.61% | [8] 4.98% | [9] -74.5% | [12] -32.5% | [13] -8.64% | [14] -10.1% | [15] -10.9% | [16] -24.4% | [17] 2.63%

CN1CCN(Cc2ccc(NC(=O)c3cncc(C#Cc4cnc5ccc(OCC(C)(C)O)nn45)c3)cc2C(F)(F)F)CC1
active: [1] -58.4% | [2] -64.1% | [3] -22.5% | [4] -9.7% | [5] -73.9% | [6] -35.3% | [7] -45.3% | [8] -62.3% | [9] -70% | [10] -36.8% | [11] 8.57% | [12] -67.6% | [13] -11.1% | [14] -50.4% | [15] -2.58% | [16] -83.1% | [17] -16.8%

Cn1cc(-c2nc(N)nnc2-c2c[nH]c3ccccc23)c2cc(Br)ccc21
inactive: [1] 17% | [2] 60.3% | [3] 41.9% | [4] 45.9% | [5] 12.6% | [7] 50.8% | [8] 43.5% | [10] 18.6% | [11] 11.6% | [12] 40.8% | [13] 34.2% | [14] 39.6% | [17] 72.1%
active: [6] -2.27% | [9] 9.53% | [18] 7.61% | [15] -7.74% | [16] 6.14% | [19] 6.36%

Cc1cccc2c3c(sc12)C(c1ccc(Cl)cc1)c1c(nc(CC(=O)Nc2ccccc2)[nH]c1=O)O3 (centres undefined)
inactive: [1] 55.1% | [2] 65.4% | [3] 76.5% | [4] 59.8% | [5] 42.1% | [6] 26.9% | [7] 62.6% | [8] 75.9% | [9] 101% | [10] 93% | [11] 20.9% | [12] 51.3% | [13] 77% | [18] 39.9% | [14] 66.7% | [15] 29.1% | [16] 40% | [17] 79.8% | [19] 61.7%

Cn1ccnc1C(=O)/C=C/c1ccc(NC(=O)c2ccc(F)cc2)cc1
active: [5] -19.7% | [10] 9.78% | [16] -3.29%
inactive: [1] 13.4% | [2] 45.3% | [3] 46.3% | [4] 64.5% | [6] 17.4% | [7] 34.8% | [8] 22.1% | [9] 75.4% | [11] 15% | [12] 87.8% | [13] 22.1% | [14] 21.8% | [15] 52.5% | [17] 84.2%

Oc1cccc2ccc(-c3nnc(SCc4ccc(O)c5ncccc45)n3-c3ccccc3)nc12
inactive: [1] 20.5% | [2] 39.5% | [3] 20.9% | [4] 16.5% | [6] 13.5% | [7] 15.4% | [8] 25.9% | [9] 53.9% | [10] 25.2% | [11] 12.4% | [13] 29.7% | [14] 22.8%
active: [5] 2.48% | [12] -3.5% | [15] 2.95% | [16] 4.73% | [17] -2.75%

Source: PubChem BioAssay (NCI)
